Hits are enriched below; roughly 2.5% of the tested compounds scored in any of these assays.
D2 ag-1: D2 dopamine receptor (human) agonism. 340,000 tested, 0.53% active. activation, % at 2 µM. HEK293 T-REx D2 cells, calcium flux agonist mode. P14416;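 active = activation over 3 SD above normal in the single-dose calcium agonist read, cut at about 30% in these data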; note: 0% is about no effect
Target sequence (P14416 whole entry, looked up): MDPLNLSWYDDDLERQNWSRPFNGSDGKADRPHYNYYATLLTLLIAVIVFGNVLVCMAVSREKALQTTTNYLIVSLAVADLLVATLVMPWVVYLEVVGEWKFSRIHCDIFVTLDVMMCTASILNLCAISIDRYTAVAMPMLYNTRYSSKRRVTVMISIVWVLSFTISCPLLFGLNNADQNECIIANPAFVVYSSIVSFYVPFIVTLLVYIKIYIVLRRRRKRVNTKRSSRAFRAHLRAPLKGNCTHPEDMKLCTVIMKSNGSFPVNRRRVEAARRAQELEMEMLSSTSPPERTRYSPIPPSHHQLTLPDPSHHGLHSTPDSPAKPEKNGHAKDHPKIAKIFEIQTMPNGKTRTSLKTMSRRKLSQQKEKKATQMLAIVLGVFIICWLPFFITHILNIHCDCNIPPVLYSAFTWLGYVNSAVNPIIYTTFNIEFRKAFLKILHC
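In this primary screen, compounds producing a positive calcium signal within 180 s of addition to tetracycline-induced, force-coupled HEK293 Trex D2 cells are flagged; cells are dye-loaded with a no-wash calcium kit beforehand.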
D2 ag-2: agonists of human D2 dopamine receptor (beta-arrestin) | DiscoveRx PathHunter D2 beta-arrestin, luminescence, 90 min; 100% = 57 uM dopamine signal | activation, % (test concentration not listed) | 360,000 tested, 0.084% active | AID 624465; in the data active = activation above about 40%; inconclusive = between about 15% and that limit
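Agonist mode: compounds alone added to overnight-plated D2 PathHunter cells for 90 min at 37 C, with 57 uM final dopamine (EC100) defining full response. Beta-arrestin recruitment detected by chemiluminescent reagent, read after 1 h at ambient temperature.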
D2 PAM-1: positive allosteric modulators of human D2 dopamine receptor. P14416. DiscoveRx D2 beta-arrestin cells, luminescence, 90 min; 100% = 57 uM dopamine signal. potentiation, % (concentration not given with the values). 360,000 tested, 0.23% active. AID 624464; in the data active = potentiation above about 50%; inconclusive = mostly about 30% to 49%
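PathHunter beta-arrestin assay in DiscoveRx D2 cells. Compounds were added with an EC20 of dopamine (50 nM final) for 90 min at 37 deg C. Luminescence was read 1 h after detection reagent, with 57 uM dopamine as the EC100 control.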
D2 PAM-2: positively modulates the human D2 dopamine receptor allosterically. 340,000 tested, 0.34% active. P14416. HEK293 T-REx D2, calcium flux, EC20 dopamine potentiation. potentiation, % at 10 µM;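 active = potentiation over 3 SD above the plate norm, cut at about 30% in these data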; note: 0% is about no effect
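Calcium flux readout, no-wash dye, 1 read/s. Inducible HEK293 Trex D2 line, overnight 30 C. Compound alone 180 s (agonist flags), then EC20 dopamine, another 180 s to score potentiation.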
Apoferritin bind: candidate novel general anesthetic via apoferritin binding; Potency, µM (top dose mostly 77.5 µM), for inactives: top-dose activity change, negative = displacement, hits mostly inhibitors; P02791; apoferritin/1-aminoanthracene competitive binding, fluorescence; 350,000 tested, 0.074% active; active = well fitted inhibition curve with a large enough effect; inconclusive = small, poorly fitted or top-dose-only effect; inactive = no such curve, though single readings can be large or run the other way; note: potency is the fitted concentration of half-maximal effect; % is set by controls: 0 for no effect and ±100 for the full control effect; nearly all actives have a fitted effect of over 20% in size
Target sequence (P02791 2-175 limits assumed): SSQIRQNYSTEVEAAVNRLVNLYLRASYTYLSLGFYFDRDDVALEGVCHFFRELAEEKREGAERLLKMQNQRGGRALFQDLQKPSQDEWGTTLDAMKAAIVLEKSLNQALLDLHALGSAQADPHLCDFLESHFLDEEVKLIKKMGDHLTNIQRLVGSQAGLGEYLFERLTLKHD
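Probe: 1-aminoanthracene (50% saturated, PBS). Protein: horse-spleen apoferritin, 10 uM. Incubation: 10 min, room temperature. Detection: 380 nm excitation, 535 nm emission. Analysis: normalized response, four-parameter Hill.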
D2 antag: antagonists of human D2 dopamine receptor | P14416 | HEK293 TREx D2 cells, calcium flux, dopamine EC80 | inhibition, % at 10 µM | 340,000 tested, 2% active | AID 485344; in the data active = inhibition above about 30%; inactive = below that, where a call was filed; note: 0% is about no effect
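Compounds are added to dye-loaded, induced HEK293 T-REx cells coupled to calcium release via D2; after a 3 min kinetic read an EC80 dopamine stimulus is given and fluorescence is recorded for 3 more min.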
* hit, by the source's call; i = inactive; ? = inconclusive; · = no result shown.

SMILES | D2 ag-1 | D2 ag-2 | D2 PAM-1 | D2 PAM-2 | Apoferritin bind | D2 antag
CC1=C(C(=O)N(C)C)CC(CC(=O)NCCCCc2ccccc2)C(=O)N1CCC1=CCCCC1 (configuration not stated) | · | -8 | 0 | · | · | ·
COc1ccc(-n2nc(C(=O)NCC(=O)N3CCCC(C)C3)c3ccccc3c2=O)cc1Cl (configuration not stated) | 0 | 5 | 2 | 32* | ? | -18
CCN(CC(=O)Nc1cc(Cl)ccc1C)C(=O)C1CC1 | 0 | -1 | -3 | 7 | · | 56*
COc1cccc(NC(=O)/C=C/c2ccc([N+](=O)[O-])cc2)c1 | -1 | 1 | -1 | -20 | 0% | 45*
CCOc1ccc(CNC(=O)c2ccc3c(Cl)c4c(nc3c2)CCCC4)cc1 | 1 | · | · | 6 | -10% | ·
Cc1cccc(-n2c(=O)c3c(n4cnnc24)-c2ccccc2CC32CCCCC2)c1 | 0 | -2 | -2 | 41* | -15% | 31*
O=C(NCC1CCOCC1)c1ccc2nc(Cc3cccc(Cl)c3)oc2c1 | 1 | -5 | -5 | -22 | i | 61*
Cc1ccc2oc(=O)c3cc(C(=O)NCCCN4CCCC(C)C4)sc3c2c1 (configuration not stated) | 0 | -2 | -32 | -18 | -13% | 43*
CC[C@H](C)[C@@H](CO)NC(=O)[C@H]1O[C@@H](n2ccc(N)nc2=O)[C@H](O)[C@@H]1O | · | -2 | -2 | · | · | ·
COCC(C)NC(=S)NCCc1ccc(Cl)cc1Cl (configuration not stated) | 0 | -4 | -16 | · | -17% | -9
O=c1c(O[C@@H]2O[C@H](CO)C(O)C2O)c(-c2ccc(O)c(O)c2)oc2cc(O)cc(O)c12 (some centres not stated) | · | -1 | -9 | · | · | ·
CCOc1ccc(NC(=O)Cn2cnc3nc4c(cc3c2=O)CCCC4)cc1 | 0 | · | · | · | -8% | ·
COc1ccc(-c2nnc(SCC(=O)O)n2C)cc1OC | · | 9 | -2 | · | -3% | ·
CCN(CC)C(=O)n1c(Cc2ccccc2)nc2ccccc21 | -1 | -5 | 5 | 0 | -4% | 0
CCC(C)N1C(=O)/C(=C/c2c(NCCCOC(C)C)nc3c(C)cccn3c2=O)SC1=S (configuration not stated) | 34* | -3 | -3 | 20 | ? | 25
Fc1cccc(Cl)c1CSc1nnc(COc2cccc3cccnc23)o1 | 0 | 0 | 5 | 15 | 18µM* | 1
COc1ccc(NC(=O)CSc2nc3c(c(=O)n2-c2ccc(F)cc2)SCC3)c(OC)c1 | 0 | -4 | -20 | 3 | 6% | 38*
O=C(NCCN1CCOCC1)C12CC3CC(C1)CC(c1ccccc1)(C3)C2 | 0 | 1 | -10 | 1 | -6% | 38*
C/C(=N\Nc1nccnc1Cl)c1ccc(Br)cc1 | 1 | 4 | 0 | 3 | -14% | 2
COc1ccc(NS(=O)(=O)c2ccc(N/N=C(\C)c3ccncc3)c([N+](=O)[O-])c2)cc1 | 0 | 0 | 15 | 3 | -17% | 79*
COc1cccc(C(=O)/C=C/Nc2ccc(S(=O)(=O)Nc3cc(OC)nc(OC)n3)cc2)c1 | 0 | -2 | -5 | -5 | 2% | -20
COc1cccc2c1O/C(=N\O)C(C(=O)Nc1cccc(C)c1C)C2 (configuration not stated) | -2 | 1 | -9 | -3 | -15% | 17
Cc1ccc2c(c1)=N/C(=N\c1[nH]c(O)c3ccccc13)N=2 | · | -2 | 2 | · | · | ·
CCOC(=O)C1=C(C)NC(=O)NC1c1cc2c(cc1Br)OCO2 (configuration not stated) | 0 | -3 | -9 | 51* | 29% | -11
Cc1ccn(CCNC(=O)C2CCC(=O)N(CCc3ccc(Cl)cc3)C2)n1 (configuration not stated) | 0 | -1 | 16 | 35* | -4% | 2
SMILES | D2 ag-1 | D2 ag-2 | D2 PAM-1 | D2 PAM-2 | Apoferritin bind | D2 antag
Oc1ccc(C(=S)N2CCN(Cc3ccccc3)CC2)cc1 | 0 | -2 | -18 | -10 | 0% | -13
CCN(CC)Cc1c(O)ccc2occ(C(=O)c3ccccc3)c12 | -1 | -5 | 0 | 6 | -19% | -8
CC(C)(Oc1ccc(Cl)cc1)C(=O)NC1CCN(Cc2ccccc2)CC1 | -2 | 0 | -7 | -27 | · | 72*
Brc1ccccc1OCCCN1CCCCCC1 | 0 | -2 | -16 | -18 | -6% | 46*
CC(C)COCC(CN(Cc1ccccc1)c1ccccc1)N1CCCC1 (configuration not stated) | 38* | -5 | -30 | -17 | 3% | -8
Cc1ccc(C(=O)NC(C)C(c2cccs2)N2CCCC2)s1 (configuration not stated) | 0 | 7 | -19 | 33* | -9% | -4
C=CCNC(=O)CC(=O)N/N=C/c1ccc(C(=O)OC)cc1 | 1 | 1 | -9 | -2 | -4% | 33*
CCOc1cc(N2CCOCC2)c(OCC)cc1NC(=O)C1CC(=O)N(c2ccccc2OCC)C1 (configuration not stated) | 1 | 7 | 2 | 0 | · | 5
COc1ccccc1C(=O)Nc1sc(C(=O)N2CCCC2)c(C)c1C#N | 1 | 1 | -6 | 3 | -23% | -4
Clc1ccccc1OCCCCN1CCCCC1 | 1 | -5 | -5 | -28 | 3% | 77*
NNC(=O)C1=NOC2COC3(CCN(c4ncccn4)CC3)OCC12 (configuration not stated) | 0 | -1 | -5 | -8 | -15% | 3
Cc1cccc(-n2ncc3c(=O)[nH]c(SCC(=O)NCCC4=CCCCC4)nc32)c1 | · | 2 | -4 | 18 | · | ·
NC(=O)C1=C[C@@H](c2ccccc2)C[C@@H](OCCCCO)O1 | · | 1 | -16 | · | · | ·
CCN1CCN(C(=O)Nc2ccc(OC)cc2OC)CC1 | 0 | 3 | -5 | 12 | -7% | 49*
Cc1oc(-c2ccc(Cl)cc2)nc1CSCC(=O)NC1CCN(Cc2ccccc2)CC1 | 0 | -3 | -34 | -10 | -3% | 56*
O=c1c2ccccc2[nH]c(=S)n1CCN1CCN(Cc2ccccc2)CC1 | 0 | -4 | -22 | -29 | -12% | 52*
O=C(COC(=O)CC12CC3CC(CC(C3)C1)C2)Nc1ncc(Cl)cc1Cl | -1 | 0 | -6 | 4 | 20µM* | 15
Cc1ccc(SCC(=O)NC2CCS(=O)(=O)C2)cc1C (configuration not stated) | -1 | 0 | -12 | -5 | · | 10

Assay outcomes (PubChem)
